Only some compounds are listed: those with a hit (about 3.6% of all), similar ones and a draw of the others.
FBPA Giardia inh – Giardia lamblia aldolase inhibition. 290,000 compounds, 0.71% hits. Potency, µM (top dose mostly 59.6 µM), usual class: inhibitors. A8B2U2. purified Giardia FBPA; note: nearly all actives have a fitted effect of over 55% in size
Target sequence (A8B2U2 whole entry, looked up): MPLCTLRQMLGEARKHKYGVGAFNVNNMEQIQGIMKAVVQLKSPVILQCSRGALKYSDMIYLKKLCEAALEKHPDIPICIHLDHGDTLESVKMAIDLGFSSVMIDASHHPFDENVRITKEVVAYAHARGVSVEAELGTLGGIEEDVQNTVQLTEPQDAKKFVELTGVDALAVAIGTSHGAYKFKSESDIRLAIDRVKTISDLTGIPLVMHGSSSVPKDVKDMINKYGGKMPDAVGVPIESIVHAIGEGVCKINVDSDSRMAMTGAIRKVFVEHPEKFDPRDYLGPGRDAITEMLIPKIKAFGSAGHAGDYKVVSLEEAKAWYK
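40 nM FBPA preincubated 10 min at RT with compound (up to 57.5 uM final), then substrate plus GAPDH/TPI/NAD/arsenate coupling and diaphorase/resazurin added. Fluorescence read after 20 min at RT, 525/598 nm.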
AmpC inh detg – blocks E. coli AmpC beta-lactamase in detergent assay | 370,000 compounds, 0.041% hits | P00811 | Potency, µM (highest dose often 114 µM), hits mostly inhibitors | AmpC hydrolysis of nitrocefin, absorbance 480 nm, 0.01% Triton; note: nearly all actives have a fitted effect of over 25% in size
Target sequence (P00811 whole entry, looked up): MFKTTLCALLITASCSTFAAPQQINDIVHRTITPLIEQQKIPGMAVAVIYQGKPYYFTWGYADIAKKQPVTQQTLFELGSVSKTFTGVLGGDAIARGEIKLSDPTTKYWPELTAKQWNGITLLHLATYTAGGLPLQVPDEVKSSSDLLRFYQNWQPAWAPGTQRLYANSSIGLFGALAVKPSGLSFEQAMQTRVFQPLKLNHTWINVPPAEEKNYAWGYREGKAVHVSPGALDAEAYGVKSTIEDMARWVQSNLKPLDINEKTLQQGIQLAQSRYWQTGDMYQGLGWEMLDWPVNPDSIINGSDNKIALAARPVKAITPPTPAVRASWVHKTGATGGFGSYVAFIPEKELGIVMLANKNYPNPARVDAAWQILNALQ
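20 mM phosphate pH 7.0 + 0.01% (detergent screen) or 0.0001% Triton X-100; 5.3 nM AmpC reagent; cpd preinc 15 min RT; nitrocefin (800 uM stock) to start; A480 q20 s × 4 min; Activity was normalised to no-enzyme and no-compound control wells.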
AmpC no deterg – inhibitors of E. coli AmpC beta-lactamase without detergent; P00811; AmpC nitrocefin hydrolysis, absorbance 480 nm, 0.0001% Triton; Potency, µM (series often up to 57.1 µM), actives largely listed as inhibitors; 330,000 compounds, 0.52% hits; note: nearly all actives have a fitted effect of over 20% in size
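20 mM phosphate pH 7.0 + 0.01% (detergent screen) or 0.0001% Triton X-100; 5.3 nM AmpC reagent; cpd preinc 15 min RT; nitrocefin (800 uM stock) to start; A480 q20 s × 4 min; Activity was normalised to no-enzyme and no-compound control wells.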
Sm TGR block – inhibitors of Schistosoma mansoni thioredoxin glutathione reductase | purified TGR, DTNB reduction, TNB absorbance 405 nm | Potency, µM (titrated, usually from 114 µM), most hits filed as inhibitors | 360,000 compounds, 3% hits; note: nearly all actives have a fitted effect of over 60% in size
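TGR 20 nM + NADPH 100 uM (dispensed conc.), cpd preinc 15 min RT; start with NADPH (500 uM addition) then DTNB (15 mM addition). Kinetic TNB absorbance, 405 nm filter. Four-parameter Hill fit across titration.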
Each line names hits and unclear results; the compound was inactive in the other large screens. Calls come from the whole dose curve; as a rule, active = well fitted curve in the direction sought with a large enough effect; inconclusive = small, poorly fitted or top-dose-only effect, or another doubt; inactive = no such curve, though single readings can be large; an effect the other way counts as inactive or inconclusive.

Cc1ccc(-c2nc(CS(=O)(=O)CC(=O)N3CC(C)CC(C)C3)c(C)o2)cc1 (stereo not given)	AmpC no deterg 40µM, Sm TGR block 2.2µM
COc1ccc(-c2ccc(NC(=O)c3ccco3)cc2)nn1	Sm TGR block 50µM (no result: FBPA Giardia inh)
CC1CCc2nn(CC(=O)NCCN3CCCCC3C)cc2C1 (stereo not given)	AmpC no deterg 28µM
Cc1cc(NC(=O)CCCS(=O)(=O)c2nc(-c3cccs3)cc(C(F)(F)F)n2)no1	Sm TGR block 13µM
CCn1c(C)c2c(C)nnc(C)c2c1C	FBPA Giardia inh inconclusive, Sm TGR block 44.7µM
Cc1noc(C)c1CCC(=O)NC1CCCN(Cc2ccc(CC(C)C)cc2)C1 (stereo not given)	none
Cc1oc(=O)c(NC(=O)c2ccc(Cl)cc2)cc1C(=O)c1ccccc1	Sm TGR block 4µM
COCC(=O)N1CCC2(CC1)CCN(c1ccccc1)CC2	none (no result: AmpC inh detg, AmpC no deterg, Sm TGR block)
CCOc1ccc(C(=O)CCN2CCCCCC2)cc1	Sm TGR block 0.32µM
Cn1c(=O)c2c(ncn2CC(=O)N/N=C/C=C/c2ccco2)n(C)c1=O	FBPA Giardia inh inconclusive, AmpC inh detg inconclusive, Sm TGR block 11µM
COc1nccnc1NS(=O)(=O)c1ccc(NC(=S)NC(=O)c2ccc(F)cc2)cc1	Sm TGR block 45µM
CCCCn1c(CCC)nc([N+](=O)[O-])c1Sc1ccc(Cl)cn1	Sm TGR block 22µM
O=C(NC(=S)Nc1ccc(S(=O)(=O)Nc2nccs2)cc1)c1ccc(F)cc1	AmpC inh detg inconclusive, Sm TGR block 28µM
O=C(Nc1ccc(CN2CCOCC2)cc1)c1ccc(-c2cccc(Cl)c2)o1	none (no result: FBPA Giardia inh)
Cc1ccc(/C=N/NC(=O)Cn2cnc3c2c(=O)n(C)c(=O)n3C)s1	none
O=C(/C=C/c1ccc(-c2cccc([N+](=O)[O-])c2)o1)N1CCOCC1	Sm TGR block 40µM
Cc1oc(-c2ccc(Cl)cc2)nc1CS(=O)CC(=O)NCc1cccs1 (stereo not given)	AmpC inh detg inconclusive, Sm TGR block inconclusive
COc1ccc(/C=C2/C(=O)NC(=O)N(C3CCCCC3)C2=O)cc1CSc1ccccn1	AmpC inh detg inconclusive, Sm TGR block 35.5µM
O=C(NC(=S)N1CCN(c2ccccc2)CC1)c1ccc(S(=O)(=O)N2CCOCC2)cc1	FBPA Giardia inh inconclusive
COC(=O)c1ccc2c(=O)[nH]c(CN3c4ccccc4CC3C)nc2c1 (stereo not given)	Sm TGR block 7.1µM
COc1ccc(N(CC(=O)NC2CCCCCC2)S(=O)(=O)c2ccc(C)cc2)cc1OC	none (no result: FBPA Giardia inh)
COc1ccc(C(=O)Nc2ccccc2C(=O)OCc2cc(=O)n3nc(C4CC4)sc3n2)cc1	none (no result: FBPA Giardia inh, AmpC no deterg)
Cc1sc2nc(C(C)C)nc(SCC(=O)NCc3ccco3)c2c1C	Sm TGR block 45µM
CC(C)Cn1c(N)c(C(=O)COC(=O)c2cc(-c3ccccc3)nc3ccccc23)c(=O)n(C)c1=O	AmpC inh detg inconclusive
CC1(NC(=O)NCc2ccccc2)CCS(=O)(=O)C1 (stereo not given)	none
CCOc1ccc(NC(=O)C/C(C)=N/NC(=O)c2cnccn2)cc1	none (no result: FBPA Giardia inh)
CC(=O)N[C@@H](CC(C)C)C(=O)N[C@@H](CCCNC(=N)N)C(=O)N[C@@H](Cc1cnc[nH]1)C(=O)N[C@@H](Cc1ccc(O)cc1)C(=O)N[C@@H](CC(C)C)C(=O)N[C@@H](CC(N)=O)C(=O)N[C@@H](CC(C)C)C(=O)N[C@@H](CC(C)C)C(=O)N[C@H](C(=O)N[C@@H](CCCNC(=N)N)C(=O)N[C@@H](CCC(N)=O)C(=O)N[C@@H](CCCNC(=N)N)C(=O)N[C@@H](Cc1ccc(O)cc1)C(N)=O)[C@@H](C)O	none (no result: AmpC inh detg, AmpC no deterg, Sm TGR block)
Cc1cc(-c2nc3ncccc3o2)ccc1NC(=O)c1ccc(Cl)cc1	Sm TGR block 89µM (no result: FBPA Giardia inh, AmpC no deterg)
COc1ccc(F)cc1S(=O)(=O)NCCCn1ccnc1	none
Cc1ccc(N2C(=O)C3C4C=CC(CNC(=S)Nc5cccc(Cl)c5)(O4)C3C2=O)cc1 (stereo not given)	AmpC no deterg inconclusive, Sm TGR block 4µM
O=Cc1c(-c2ccccc2)cc2oc3ccccc3cc1-2	none
COc1ccc(C(C[N+](=O)[O-])c2c(-c3ccccc3)cc3ccccn23)cc1OC (stereo not given)	Sm TGR block 7.9µM (no result: AmpC no deterg)
N#Cc1ccc(-c2ccc(C3Nc4ccccc4C(=O)N3O)o2)cc1 (stereo not given)	Sm TGR block 5.01µM (no result: FBPA Giardia inh)
Cc1c(N2C(=O)/C(=C\C3CC=CCC3)SC2=S)c(=O)n(-c2ccccc2)n1C (stereo not given)	Sm TGR block 28µM
CC(=O)c1cccc(OCc2cc(C(=O)N(C)CCC3CCOCC3)no2)c1	AmpC inh detg inconclusive, Sm TGR block 2.2µM
CN(CCc1ccccc1)C1CCCN(S(=O)(=O)CC(F)(F)F)C1 (stereo not given)	Sm TGR block inconclusive
Cc1ccc(Cn2c(C)c3cnn(CC(=O)NC4CCCC4)c(=O)c3c2C)cc1	Sm TGR block inconclusive
CC(=O)c1ccc(OCc2cc(C(=O)N(C)Cc3ccccn3)no2)cc1	Sm TGR block 13µM (no result: FBPA Giardia inh)
O=C(c1ccccc1)[C@@H]1[C@@H]2C(=O)N(c3ccc(F)cc3)C(=O)[C@@H]2C2CCCN21 (stereo not given in full)	Sm TGR block inconclusive
Cn1c(N)c(C(=O)CSc2nc3ccccc3[nH]2)c(=O)n(C)c1=O	none
O=C(c1cc2nc(-c3ccco3)cc(C(F)(F)F)n2n1)N1CCN(c2ccccc2)CC1	Sm TGR block inconclusive
O=S(=O)(Nc1cccc(-c2ccc(N3CCCCCC3)nn2)c1)c1ccccc1Cl	AmpC no deterg 2.5µM (no result: FBPA Giardia inh)
CN(C(=S)Nc1ccccc1)c1ccccc1	AmpC inh detg inconclusive
CSc1ccc(C(=S)N2CCN(C)CC2)cc1	none
c1ccc(-c2csc3ncnc(N4CCN(Cc5ccc6c(c5)OCO6)CC4)c23)cc1	Sm TGR block 17.8µM
O=C(NC1(C(F)(F)F)C(=O)Nc2c1c(=O)[nH]c(=O)n2-c1ccccc1)c1ccccc1Cl (stereo not given)	none (no result: FBPA Giardia inh, AmpC no deterg)
CCOC(=O)C1CCCN(S(=O)(=O)c2ccc3[nH]c(=O)ccc3c2)C1 (stereo not given)	none (no result: FBPA Giardia inh, AmpC no deterg)
Cc1noc(NS(=O)(=O)c2ccc(NC(=O)CCn3c(=O)oc4ccccc43)cc2)c1C	Sm TGR block 15.8µM
O=C(CCN1C(=O)/C(=C/c2cccs2)SC1=S)Nc1ccccn1	none
CCOc1ccccc1NC(=O)c1c(NCc2sccc2C)sc2c1CCC(C)C2 (stereo not given)	none (no result: FBPA Giardia inh, AmpC no deterg)
COC(=O)c1cc(NC(=O)c2cccc(C(F)(F)F)c2)c(=O)oc1C/C=N/OCc1cccc(Cl)c1Cl	AmpC no deterg 7.94µM
CC(=O)[C@@H]1[C@@H](C(=O)c2ccc(F)cc2)[C@]2(C(=O)Nc3ccccc32)[C@H]2C=Cc3cc(F)ccc3N12	AmpC inh detg inconclusive, Sm TGR block 50µM
CCOC(=O)C1=C(C)N=C2SC(C)C(=O)N2C1c1ccc(OC(C)=O)c(OC)c1 (stereo not given)	Sm TGR block 50µM
Cc1ccc(S(=O)(=O)N(Cc2ccc(Cl)cc2)c2ccccc2C(=O)NCc2ccco2)cc1	none
NC(=O)C1CCN(C2CC(=O)N(c3ccc(F)c(Cl)c3)C2=O)CC1 (stereo not given)	AmpC inh detg inconclusive, Sm TGR block 25µM
CCC(CC)C1C(C#N)=C(N)Oc2cc(C)oc(=O)c21 (stereo not given)	none

Screening data (PubChem BioAssay)
